Assay [1] addresses Fibroblast growth factor receptor 4 (Homo sapiens) (UniProt P22455). The note with it: at 1 µM.
Assay [2] deals with Tyrosine-protein kinase Fgr (Homo sapiens) (UniProt P09769). As to conditions: at 0.1 µM.
The target is the same in assay [3]. The note with it: at 1 µM.
In assay [4] the target is Vascular endothelial growth factor receptor 1 (Homo sapiens) (UniProt P17948). The note with it: at 0.1 µM.
Assay [5] has the same target. As to conditions: at 1 µM.
Assay [6] addresses Receptor-type tyrosine-protein kinase FLT3 (Homo sapiens) (UniProt P36888). The note with it: at 0.1 µM.
Assay [7] shares this target. As to conditions: at 1 µM.
Assay [8] concerns T1, Receptor-type tyrosine-protein kinase FLT3 (Homo sapiens), P36888 [D835Y].
T1 sequence (whole entry): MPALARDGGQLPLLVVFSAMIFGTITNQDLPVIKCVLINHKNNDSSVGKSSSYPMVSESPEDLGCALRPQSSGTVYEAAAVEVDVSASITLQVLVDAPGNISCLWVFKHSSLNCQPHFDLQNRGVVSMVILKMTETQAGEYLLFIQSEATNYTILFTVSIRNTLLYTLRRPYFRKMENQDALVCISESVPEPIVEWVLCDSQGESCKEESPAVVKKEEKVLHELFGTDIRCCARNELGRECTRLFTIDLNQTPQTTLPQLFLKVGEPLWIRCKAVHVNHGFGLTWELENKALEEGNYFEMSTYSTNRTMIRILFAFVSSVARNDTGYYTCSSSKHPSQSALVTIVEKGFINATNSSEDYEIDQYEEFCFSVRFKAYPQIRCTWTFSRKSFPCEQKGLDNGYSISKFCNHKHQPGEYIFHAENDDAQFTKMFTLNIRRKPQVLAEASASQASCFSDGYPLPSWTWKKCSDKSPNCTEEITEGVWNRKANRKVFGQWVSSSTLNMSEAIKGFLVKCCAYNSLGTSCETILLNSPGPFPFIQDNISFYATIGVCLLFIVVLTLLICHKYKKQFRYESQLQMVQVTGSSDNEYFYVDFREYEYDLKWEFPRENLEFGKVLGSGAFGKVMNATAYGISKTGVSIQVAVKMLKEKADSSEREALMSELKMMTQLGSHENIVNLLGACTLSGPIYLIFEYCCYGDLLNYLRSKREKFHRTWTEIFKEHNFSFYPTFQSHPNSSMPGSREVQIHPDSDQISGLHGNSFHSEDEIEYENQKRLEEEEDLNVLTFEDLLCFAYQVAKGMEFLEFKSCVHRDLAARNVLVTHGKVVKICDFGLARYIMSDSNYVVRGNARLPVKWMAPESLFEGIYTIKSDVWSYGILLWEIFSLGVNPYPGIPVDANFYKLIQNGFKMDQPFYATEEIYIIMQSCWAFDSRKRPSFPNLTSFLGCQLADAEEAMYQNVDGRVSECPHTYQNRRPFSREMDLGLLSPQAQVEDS
As to conditions: at 0.1 µM.

In assay [9] the target is Non-receptor tyrosine-protein kinase TYK2 (Homo sapiens) (UniProt P29597). As to conditions: at 1 µM.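 Also: values are mean percent inhibition of TYK2 kinase.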
The target of assay [10] is T2, Tyrosine-protein kinase receptor TYRO3 (Homo sapiens) (UniProt Q06418).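 Also: reported percentages are averaged inhibition values of TYRO3 kinase activity.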
T2 sequence (whole entry): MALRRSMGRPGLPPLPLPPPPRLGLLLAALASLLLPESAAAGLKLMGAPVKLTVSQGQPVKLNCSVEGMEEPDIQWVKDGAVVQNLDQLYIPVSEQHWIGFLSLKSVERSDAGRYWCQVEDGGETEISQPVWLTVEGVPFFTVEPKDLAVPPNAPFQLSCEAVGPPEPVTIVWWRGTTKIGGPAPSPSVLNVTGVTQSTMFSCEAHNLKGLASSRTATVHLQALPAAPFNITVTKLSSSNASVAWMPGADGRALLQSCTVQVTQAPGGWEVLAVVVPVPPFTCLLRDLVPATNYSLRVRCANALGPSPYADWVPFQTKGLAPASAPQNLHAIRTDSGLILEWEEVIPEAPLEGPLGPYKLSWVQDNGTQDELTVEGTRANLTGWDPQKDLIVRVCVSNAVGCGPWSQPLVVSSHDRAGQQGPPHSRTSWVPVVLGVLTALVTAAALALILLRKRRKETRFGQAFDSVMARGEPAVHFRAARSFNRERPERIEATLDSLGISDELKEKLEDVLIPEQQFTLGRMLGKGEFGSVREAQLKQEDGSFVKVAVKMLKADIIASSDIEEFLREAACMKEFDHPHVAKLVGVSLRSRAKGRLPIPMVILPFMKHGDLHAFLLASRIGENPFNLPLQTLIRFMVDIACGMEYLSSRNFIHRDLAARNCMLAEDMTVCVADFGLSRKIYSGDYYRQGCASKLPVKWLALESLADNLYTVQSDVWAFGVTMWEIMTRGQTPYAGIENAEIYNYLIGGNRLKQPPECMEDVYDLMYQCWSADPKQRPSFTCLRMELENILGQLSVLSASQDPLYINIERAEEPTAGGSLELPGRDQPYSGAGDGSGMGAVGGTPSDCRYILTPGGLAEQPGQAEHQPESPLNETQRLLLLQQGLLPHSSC
The note with it: at 0.1 µM.

Sequence of Vascular endothelial growth factor receptor 1 (Homo sapiens) (P17948 whole entry): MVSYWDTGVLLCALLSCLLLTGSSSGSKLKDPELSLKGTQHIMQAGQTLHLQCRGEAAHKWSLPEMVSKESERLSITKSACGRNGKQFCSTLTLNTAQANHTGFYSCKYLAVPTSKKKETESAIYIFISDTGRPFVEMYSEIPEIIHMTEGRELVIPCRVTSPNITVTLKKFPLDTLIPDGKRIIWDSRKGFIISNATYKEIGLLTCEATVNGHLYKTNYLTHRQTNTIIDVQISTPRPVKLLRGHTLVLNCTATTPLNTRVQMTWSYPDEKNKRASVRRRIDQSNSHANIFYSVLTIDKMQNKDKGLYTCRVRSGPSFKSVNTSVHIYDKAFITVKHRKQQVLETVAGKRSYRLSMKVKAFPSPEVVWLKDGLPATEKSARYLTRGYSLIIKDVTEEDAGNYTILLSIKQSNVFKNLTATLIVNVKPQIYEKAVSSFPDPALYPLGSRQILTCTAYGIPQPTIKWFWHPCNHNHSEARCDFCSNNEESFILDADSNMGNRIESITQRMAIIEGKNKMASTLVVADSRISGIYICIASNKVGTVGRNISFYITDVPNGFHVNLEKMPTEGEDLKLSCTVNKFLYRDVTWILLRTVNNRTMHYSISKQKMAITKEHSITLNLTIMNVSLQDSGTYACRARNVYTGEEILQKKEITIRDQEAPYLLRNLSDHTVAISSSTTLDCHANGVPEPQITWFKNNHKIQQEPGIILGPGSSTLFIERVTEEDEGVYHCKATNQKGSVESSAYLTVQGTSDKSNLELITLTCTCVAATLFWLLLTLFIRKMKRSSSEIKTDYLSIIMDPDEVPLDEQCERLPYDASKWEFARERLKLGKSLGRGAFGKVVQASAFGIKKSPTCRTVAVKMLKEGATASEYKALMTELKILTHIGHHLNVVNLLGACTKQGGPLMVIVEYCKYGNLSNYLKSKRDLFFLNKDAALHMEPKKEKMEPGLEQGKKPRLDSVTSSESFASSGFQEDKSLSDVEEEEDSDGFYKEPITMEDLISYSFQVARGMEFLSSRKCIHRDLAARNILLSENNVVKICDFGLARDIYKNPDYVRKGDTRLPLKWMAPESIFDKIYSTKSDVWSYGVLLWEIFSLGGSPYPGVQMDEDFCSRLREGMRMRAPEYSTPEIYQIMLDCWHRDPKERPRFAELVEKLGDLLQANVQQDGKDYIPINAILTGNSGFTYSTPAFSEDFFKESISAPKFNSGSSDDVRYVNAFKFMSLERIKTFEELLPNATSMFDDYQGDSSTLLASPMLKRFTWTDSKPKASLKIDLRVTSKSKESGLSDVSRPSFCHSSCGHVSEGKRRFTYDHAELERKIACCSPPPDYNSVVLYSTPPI
Sequence of Non-receptor tyrosine-protein kinase TYK2 (Homo sapiens) (P29597 whole entry): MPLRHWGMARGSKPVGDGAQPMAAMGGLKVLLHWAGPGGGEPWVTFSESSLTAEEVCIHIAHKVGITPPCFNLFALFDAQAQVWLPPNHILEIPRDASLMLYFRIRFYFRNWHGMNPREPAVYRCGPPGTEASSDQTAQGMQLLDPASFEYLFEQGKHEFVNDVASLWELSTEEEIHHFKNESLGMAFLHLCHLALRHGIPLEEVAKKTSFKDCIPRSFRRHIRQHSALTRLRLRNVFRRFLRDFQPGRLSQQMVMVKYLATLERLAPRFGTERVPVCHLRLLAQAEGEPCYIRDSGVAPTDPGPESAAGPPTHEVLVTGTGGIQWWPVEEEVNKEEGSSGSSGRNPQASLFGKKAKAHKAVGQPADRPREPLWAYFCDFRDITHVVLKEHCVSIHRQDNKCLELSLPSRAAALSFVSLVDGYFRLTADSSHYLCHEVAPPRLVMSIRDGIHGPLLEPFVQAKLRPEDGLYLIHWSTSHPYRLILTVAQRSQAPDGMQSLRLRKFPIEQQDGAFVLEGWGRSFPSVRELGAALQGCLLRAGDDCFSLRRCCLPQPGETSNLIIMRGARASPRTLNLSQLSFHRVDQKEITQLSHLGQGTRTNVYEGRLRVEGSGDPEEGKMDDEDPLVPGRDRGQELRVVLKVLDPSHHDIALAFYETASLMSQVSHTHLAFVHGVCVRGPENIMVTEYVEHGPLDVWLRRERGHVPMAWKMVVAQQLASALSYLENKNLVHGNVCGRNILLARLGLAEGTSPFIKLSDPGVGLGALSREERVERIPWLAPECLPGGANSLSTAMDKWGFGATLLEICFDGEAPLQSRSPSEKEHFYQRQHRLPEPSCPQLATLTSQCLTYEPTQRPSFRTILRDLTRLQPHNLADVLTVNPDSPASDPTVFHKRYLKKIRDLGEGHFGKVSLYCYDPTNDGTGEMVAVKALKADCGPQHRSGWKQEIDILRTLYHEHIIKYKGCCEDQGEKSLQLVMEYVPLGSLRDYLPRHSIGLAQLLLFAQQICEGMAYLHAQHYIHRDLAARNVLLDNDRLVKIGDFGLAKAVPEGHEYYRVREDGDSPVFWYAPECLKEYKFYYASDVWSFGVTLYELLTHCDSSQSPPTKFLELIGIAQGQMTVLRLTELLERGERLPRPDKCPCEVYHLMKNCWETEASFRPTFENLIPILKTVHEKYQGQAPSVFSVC
Sequence of Tyrosine-protein kinase Fgr (Homo sapiens) (P09769 2-529 limits assumed): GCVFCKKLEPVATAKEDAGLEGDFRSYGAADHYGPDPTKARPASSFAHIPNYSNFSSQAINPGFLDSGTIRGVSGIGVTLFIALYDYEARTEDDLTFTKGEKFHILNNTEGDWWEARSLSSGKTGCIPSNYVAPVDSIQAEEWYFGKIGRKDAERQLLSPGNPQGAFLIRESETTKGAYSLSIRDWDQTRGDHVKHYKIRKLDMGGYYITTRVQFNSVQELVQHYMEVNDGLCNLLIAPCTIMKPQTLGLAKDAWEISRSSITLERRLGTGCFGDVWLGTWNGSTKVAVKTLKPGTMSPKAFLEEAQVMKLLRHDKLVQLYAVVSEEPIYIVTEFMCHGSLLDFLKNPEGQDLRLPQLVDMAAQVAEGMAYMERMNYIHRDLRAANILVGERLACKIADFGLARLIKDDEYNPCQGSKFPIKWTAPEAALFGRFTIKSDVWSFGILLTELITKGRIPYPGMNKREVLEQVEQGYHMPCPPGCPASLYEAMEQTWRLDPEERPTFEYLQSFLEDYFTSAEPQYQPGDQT
Sequence of Fibroblast growth factor receptor 4 (Homo sapiens) (P22455 22-802 limits assumed): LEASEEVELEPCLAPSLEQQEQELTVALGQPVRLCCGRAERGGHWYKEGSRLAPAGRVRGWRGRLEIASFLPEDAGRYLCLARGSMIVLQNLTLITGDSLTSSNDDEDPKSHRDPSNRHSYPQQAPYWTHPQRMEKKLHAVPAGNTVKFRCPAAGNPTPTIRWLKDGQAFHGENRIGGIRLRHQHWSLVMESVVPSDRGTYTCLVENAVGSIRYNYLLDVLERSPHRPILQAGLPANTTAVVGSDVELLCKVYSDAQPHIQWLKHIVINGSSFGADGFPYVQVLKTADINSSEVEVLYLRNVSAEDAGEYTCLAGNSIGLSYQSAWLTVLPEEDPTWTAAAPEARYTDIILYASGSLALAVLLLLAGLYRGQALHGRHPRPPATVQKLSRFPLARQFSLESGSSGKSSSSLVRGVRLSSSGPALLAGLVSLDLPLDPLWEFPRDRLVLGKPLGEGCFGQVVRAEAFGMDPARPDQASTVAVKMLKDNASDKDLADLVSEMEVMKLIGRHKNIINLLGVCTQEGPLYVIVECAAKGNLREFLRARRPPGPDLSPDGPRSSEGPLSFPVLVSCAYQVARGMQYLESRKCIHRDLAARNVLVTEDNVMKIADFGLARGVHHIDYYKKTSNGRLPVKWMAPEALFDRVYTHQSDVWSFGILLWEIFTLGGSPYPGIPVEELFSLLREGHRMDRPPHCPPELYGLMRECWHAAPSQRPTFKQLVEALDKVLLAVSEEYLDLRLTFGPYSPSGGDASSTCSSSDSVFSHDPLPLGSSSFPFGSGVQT

Turning to `Nc1ncnc2occ(-c3ccc(NC(=O)Nc4cc(C(F)(F)F)cc(C(F)(F)F)c4)cc3)c12`, the inhibition in assay [1] was 9.49%; in assay [2] it was 1.01%; in assay [3], 15.9%; in assay [4] it was 23.4%; in assay [5], 73.9%; in assay [6], 19%. Also, the inhibition was 78.3% in assay [7], 12.8% in assay [8], -5.22% in assay [9] and 2.97% in assay [10].
On to `CC(C)=Cc1cccc2c1/C(=N/Nc1ccc(S(N)(=O)=O)cc1)C(=O)N2`, for which the inhibition in assay [1] is 1.59%; in assay [2], 5.76%; in [3] it was 25.3%; in assay [4] it was 1.39%; in assay [5] it was 13.9%; in assay [6], 6.79%. Further, the inhibition in assay [7] was 48.9%; in assay [8], 15.6%; in assay [9], 20.7%; in assay [10], 2.83%.
With `CC1=C(C(=O)Nc2ccc3[nH]ncc3c2)C(c2ccc3ccccc3c2)CC(=O)N1` (stereo not given), the inhibition was found to be 10.6% in assay [1]; 3.21% in assay [2]; 15.1% in assay [3]; 2.44% in [4]; 4.08% in [5]; 0.05% in assay [6]. Further, the inhibition in assay [7] came out at 3.17%; in [8], 0.1%; in assay [9] it was 4.98%; in assay [10], 3.61%.
For the compound `NC(=O)c1ccc(-c2nc(-c3ccccn3)c(-c3ccc4c(c3)OCO4)[nH]2)cc1`, the inhibition in assay [1] is -0.14%; in assay [2], 3.69%; in assay [3], 5.27%; in assay [4], -0.48%; in [5] it was -1%; in [6], 1.89%. Besides, the inhibition in assay [7] is 2.37%; in [8] it was 1.11%; in assay [9] it was -0.31%; in [10] it was 2.08%.
Turning to `COc1cc2c(cc1Nc1nc(N3CCc4ccccc43)c3cc[nH]c3n1)N(C(=O)CN(C)C)CC2`, the inhibition is 0.78% in assay [1]; -0.2% in [2]; 3.44% in assay [3]; 1.49% in [4]; 2.02% in [5]; 0.56% in assay [6]. For the same compound, the inhibition in [7] was -1.35%; in assay [8] it was -2.55%; in assay [9] it was -2.82%; in assay [10], 1.61%.
In the case of `Cc1ccc(NC(=O)c2ccnc(N3CCCC3)c2)cc1-c1ccc(C(=O)NCC2CC2)cc1`, the inhibition in assay [1] was -0.86%; in assay [2] it was 1.54%; in assay [3], 6.32%; in assay [4] it was -0.77%; in [5] it was 0.49%; in assay [6], 1.08%. Further, the inhibition in assay [7] was 7.31%; in [8] it was -8.49%; in assay [9] it was -2.58%; in [10], 2.24%.
On to `CCn1c(-c2nonc2N)nc2ccncc21`, for which the inhibition in [1] is -0.3%; in [2] it was 0.66%; in assay [3], 1.16%; in assay [4], 0.15%; in assay [5], -0.38%; in [6] it was 3.16%. The inhibition in [7] is 1.23%; in assay [8], -3.67%; in assay [9], -0.83%; in assay [10], -0.29%.
For `Cc1nnc(-c2ccc(C)c(-c3ccc(C(=O)Nc4cccc(C#N)c4)cc3)c2)o1`, the inhibition in assay [1] is 0.88%; in assay [2] it was 4.67%; in assay [3], 5.11%; in assay [4] it was -0.39%; in assay [5], 1.58%; in [6], -0.61%. Besides, the inhibition in [7] was 1.58%; in assay [8], 0.86%; in [9], -1.12%; in assay [10], 1.94%.
For the compound `O=C1NC(=O)C(N2CCc3ccccc32)=C1c1ccc(Cl)cc1`, the inhibition in [1] was determined as 1.44%; in assay [2], 2.39%; in [3] it was 8.07%; in assay [4], 1.82%; in [5], 5.14%; in assay [6], 2.06%. Moreover, the inhibition in assay [7] was 5.05%; in [8] it was -2.14%; in assay [9] it was -4.27%; in assay [10], 3.4%.
On to `CCn1c(-c2nonc2N)nc2cnc(Oc3cccc(NC(=O)c4ccc(OCCN5CCOCC5)cc4)c3)cc21`, for which the inhibition in [1] was found to be 2.48%; in [2], 4.08%; in assay [3] it was 5.54%; in [4], 0.64%; in assay [5], 2.14%; in assay [6], 0.9%. The inhibition was 3.19% in assay [7], -3.34% in assay [8], -1.28% in [9] and 3.27% in assay [10].
On to `CCc1cccc(NC(=O)Nc2ccc(Oc3ccc4nc(NC(=O)OC)[nH]c4c3)cc2)c1`, for which the inhibition was -0.63% in [1]; 5.68% in [2]; 5.18% in assay [3]; 36.4% in assay [4]; 43.8% in [5]; 37.4% in assay [6]. The inhibition in assay [7] is 48%; in [8], 1.59%; in assay [9], -2.46%; in assay [10], 10.6%.
Turning to `COc1ccc(-c2ccncc2)cc1C(N)=O`, the inhibition in assay [1] was determined as 1.48%; in assay [2], 3.69%; in [3] it was 4.6%; in [4], 2.23%; in [5] it was 2.25%; in assay [6] it was 5.04%. Besides, the inhibition in assay [7] was 2.52%; in assay [8] it was 4.29%; in assay [9] it was -3.25%; in [10], 1.12%.
With `CS(=O)(=O)CCN(CC#N)Cc1ccc(-c2ccc3ncnc(Nc4ccc(OCc5cccc(F)c5)c(Cl)c4)c3c2)o1`, the inhibition in assay [1] was -4.08%; in assay [2], 0.96%; in assay [3], 1.68%; in [4], 3.08%; in assay [5] it was 6.33%; in assay [6], -0.67%. Also, the inhibition is 2.32% in assay [7], -4.23% in [8], -4.41% in assay [9] and -1.18% in assay [10].
`COc1cc2ncn(-c3cc(O[C@@H](C)c4ccccc4Cl)c(C(N)=O)s3)c2cc1OC`: the inhibition amounted to 2.7% in assay [1]; 5.04% in [2]; 32.2% in [3]; 4.55% in [4]; 13.3% in assay [5]; 5.29% in assay [6]. For the same compound, the inhibition in assay [7] is 3.2%; in assay [8], -3.12%; in assay [9], -4.63%; in [10], 2.45%.
Regarding `CC1=C(C(=O)Nc2ccc3[nH]ncc3c2)C(c2ccc(Cl)c(Cl)c2)CC(=O)N1` (stereo not given), the inhibition in assay [1] turned out to be 8.43%; in [2], 1.97%; in assay [3], 6.08%; in assay [4], 0.2%; in assay [5], 2.26%; in assay [6] it was 1.43%. Also, the inhibition is 1.54% in assay [7], -2.38% in [8], 3.29% in assay [9] and 1.69% in assay [10].
On to `O=C(Nc1n[nH]c2nc(-c3ccco3)c(Br)cc12)C1CC1`, for which the inhibition in [1] amounted to 2.76%; in [2], 2.88%; in [3], 11.3%; in [4] it was 2.26%; in assay [5] it was 4.22%; in assay [6] it was 1.23%. Besides, the inhibition in assay [7] is 2.62%; in assay [8] it was -1.82%; in assay [9], -1.51%; in assay [10], 2.22%.
`CCCN1CCC=C(c2ccc(Nc3nc(Nc4ccccc4C(N)=O)c4cc[nH]c4n3)c(C)c2)C1`: the inhibition in [1] is 1.82%; in assay [2], -0.56%; in assay [3], 4.71%; in [4] it was -0.55%; in [5], 5.76%; in assay [6] it was 6.74%. Further, the inhibition was 9.96% in assay [7], 3.17% in assay [8], -1.46% in [9] and 0.75% in assay [10].

For orientation: inhibition means the change of the read-out against control, counted positive when it falls.

For the origin of these results see ChEMBL document CHEMBL1961873, “Compounds: GSK PKIS; Assays: Nanosyn kinase panel” (2012).
